Eight compounds from PubChem BioAssay (NCI) can be followed below.

The test in a line: NCI Yeast Anticancer Drug Screen. Data for the sgs1 strain (AID 173).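 Also: 0% = growth of vehicle-only control cultures.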 As to conditions: S. cerevisiae sgs1 mutant, active compounds read high. Here is the method: Growth inhibition of yeast strains with defined genetic alterations is measured as a screen for potential anti-cancer activity. Selected strains with alterations in DNA damage repair or cell cycle control were exposed to compounds and growth inhibition was measured relative to vehicle treated controls. The strain used in this assay is sgs1

Each structure is given as a SMILES string. About 79,000 compounds went through this panel and 15% of them were active in at least one assay; those are over-represented in the sample as a whole. Active and inactive are the calls of the source. Rule as the data show it: active = growth inhibition above about 70%; inactive = the rest.

For the compound `Cc1ccc(Nc2nc3c(=O)n(C)c(=O)n(C)c3nc2Nc2ccc(C)cc2)cc1`, the growth inhibition is, setting by setting: (at 1.2 µM) -3% (inactive); (at 3.7 µM) 2% (inactive); (at 11.0 µM) 1% (inactive); (at 33.0 µM) 3% (inactive); (at 100.0 µM) 20% (inactive).

With `COc1cc(CC2CC(c3ccc4c(c3)OCO4)OC2=O)cc(OC)c1OC` (stereo not given), the growth inhibition is -2% (inactive) (at 1.2 µM); -2% (inactive) (at 3.7 µM); -2% (inactive) (at 11.0 µM); 0% (inactive) (at 33.0 µM); 9% (inactive) (at 100.0 µM).

Consider `CN(C)C[C@H]1CC[C@@H](CN(C)C)C1=O`, for which the growth inhibition (at 1.2 µM) is 15% (inactive); the growth inhibition (at 3.7 µM) was 26% (inactive); the growth inhibition (at 11.0 µM) is 30% (inactive); the growth inhibition (at 33.0 µM) was 44% (inactive); the growth inhibition (at 100.0 µM) is 81% (active).

Turning to `O=C1CSC(/C=C/c2ccccc2)N1c1ccc(-c2ccc(-n3c(-c4ccccc4)nc4ccccc4c3=O)cc2)cc1` (stereo not given), the growth inhibition was -2% (inactive) (at 1.2 µM); -2% (inactive) (at 3.7 µM); 0% (inactive) (at 11.0 µM); 17% (inactive) (at 33.0 µM); 61% (inactive) (at 100.0 µM).

As to `CN(C)c1ccc(Sc2ccc3nc(N)nc(N)c3c2)cc1`, the growth inhibition is 14% (inactive) (at 1.2 µM); 21% (inactive) (at 3.7 µM); 24% (inactive) (at 11.0 µM); 17% (inactive) (at 33.0 µM); 18% (inactive) (at 100.0 µM).

`CC1CCN(CCC(=O)c2ccc(Cl)cc2)CC1`: the growth inhibition is, setting by setting: (at 1.2 µM) 5% (inactive); (at 3.7 µM) 32% (inactive); (at 11.0 µM) 45% (inactive); (at 33.0 µM) 62% (inactive); (at 100.0 µM) 66% (inactive).

As to `Cc1ccc(C2C(Cl)C(=O)N2n2cnc3ccccc3c2=O)cc1` (stereo not given), the growth inhibition is 11% (inactive) (at 1.2 µM); 17% (inactive) (at 3.7 µM); 11% (inactive) (at 11.0 µM); 22% (inactive) (at 33.0 µM); 30% (inactive) (at 100.0 µM).

Turning to `S=C(Nc1ccc(Cl)c(Cl)c1)SCc1ccc2c(c1)OCO2`, the growth inhibition was 6% (inactive) (at 1.2 µM); 38% (inactive) (at 3.7 µM); 99% (active) (at 11.0 µM); 99% (active) (at 33.0 µM); 96% (active) (at 100.0 µM).
